Experimental findings from PubChem BioAssay (EPA / NIEHS) are described below.

Structures are written as SMILES. Records with an inconclusive call do not appear. Activity calls are given as the source filed them. The calls were made as follows: active = hit-call score of the fitted dose curve at least 0.9, where 1 is the maximum; inconclusive = response in the unintended direction; inactive = score below 0.9.

Read-out in the assay: alkyl and aryl transferase (GSTA2), GSTA2 (gene 2939)
The experiment in a line: CLD_GSTA2_24hr: CellzDirect (CLD) Gene Expression Assay for alkyl and aryl transferase (GSTA2) at 24 hours (AID 2283693). The procedure:
CLD_24hr is a cell-based, multiplexed-readout assay that uses hepatocyte, a human liver primary cell, with measurements taken at 24 hours after chemical dosing in a 96-well plate.CLD_GSTA2_24hr is one of 16 assay component(s) measured or calculated from the CLD_24hr assay. It is designed to make measurements of mRNA induction, a form of inducible reporter, as detected with chemiluminescence signals by Quantitative Nuclease Protection Assay (qNPA) technology.Data from the assay component CLD_GSTA2_24hr was analyzed at the endpoint, CLD_GSTA2_24hr, in the positive analysis fitting direction relative to DMSO as the negative control and baseline of activity. Using a type of inducible reporter, gain-of-signal activity can be used to understand changes in the reporter gene as they relate to the gene GSTA2. Furthermore, this assay endpoint can be referred to as a primary readout. To generalize the intended target to other relatable targets, this assay endpoint is annotated to the transferase intended target family, where subfamily is alkyl and aryl transferase.
Human hepatocyte cultures were treated daily for two consecutive days with fresh dosing solutions containing appropriate concentrations of the 320 ToxCast chemicals (chemical identities were blinded to CellzDirect and other ToxCast collaborators), vehicle control (0.2% DMSO), and positive control inducers as summarized in Table 1. Due to the large number of treatment groups and chemicals examined, the ToxCast chemicals were divided into two groups (spanning two independent cultures of hepatocytes from separate donor preparations (Hu778: ToxCast plates 1 and 2; Hu776: ToxCast plates 3 and 4). Each preparation of human hepatocyte cultures was treated with respective vehicle control, medium only control, set of six positive controls/reference chemicals for the five hepatic receptor pathways, and a subset of eight of the ToxCast chemicals (indoxacarb, pyrithiobac-sodium, norflurazon, cyhalofop-butyl, methomyl, thiram, acetochlor, and propiconazole). These replicate data, coupled with internal replicates designed within the blinded ToxCast chemical library, provided additional data to evaluate interindividual differences between hepatocyte preparations and their potential impact on chemical profiles.Cell morphology and integrity were evaluated using phase-contrast microscopy as an indicator of hepatocyte cell health (Tyson & Green, 1987). Cultures for each treatment group (i.e., media, vehicle [0.2% DMSO], positive control inducers [multiple concentrations], and the ToxCast chemicals [multiple concentrations]) were observed and cell morphology was assessed relative to vehicle control cultures at each harvest time point (0, 6, 24, or 48 h). […] Images were evaluated at the conclusion of the study to assess changes in cell integrity and account for the effects of chemical exposure on uncharacteristic changes in concentration-dependent gene expression profiles. The results from these determinations of apparent cytotoxicity were annotated (yes/no) alongside the corresponding qNPA data for reference.At the conclusion of each treatment period, hepatocyte cultures (96-well) were washed with 1 volume of HBSS, lysed by addition of 25 ul ArrayPlate lysis buffer (HTG, Tucson, AZ), and 70 ul/well of Denaturation Oil, denatured by incubation at 95C for 10 min, and frozen at approximately -70C until analysis by nuclease protection assay (qNPA) (Roberts et al., 2007). For qNPA analysis, cell lysates were thawed at 50C for approximately 30 min, qNPA probes were added, and samples were incubated at 95C for 10 min to begin the detection process by denaturing the target RNA, dissociating the duplexes and secondary structure hybridization. At the conclusion of the hybridization period, S1 nuclease reagent was added to each sample to digest all nonprotected nucleotides at 50C for 60-90 min. […]
With `CC(C)N(C(=O)COc1nnc(C(F)(F)F)s1)c1ccc(F)cc1`, the call was inactive.
To `C#CCN1C(=O)COc2cc(F)c(N3C(=O)C4=C(CCCC4)C3=O)cc21` belongs “inactive”; to `CCOC1Oc2ccc(OS(C)(=O)=O)cc2C1(C)C` (stereo not drawn), “inactive”.
The same measure for `O=C(NC(=O)c1c(F)cccc1F)Nc1ccc(OC(F)(F)C(F)OC(F)(F)F)c(Cl)c1` (stereo not drawn): “inactive”; for `CNC(=O)Oc1cccc(N=CN(C)C)c1`: “inactive”; for `OCCOc1ccccc1`: “inactive”.
To `CC1(c2ccc(Oc3ccccc3)cc2)OC(=O)N(Nc2ccccc2)C1=O` (stereo not drawn) belongs “inactive”; to `[2H]C1([2H])[n+]2ccccc2-c2cccc[n+]2C1([2H])[2H]`, “inactive”; to `COC(=O)c1ccccc1CS(=O)(=O)NC(=O)Nc1nc(OC)cc(OC)n1`, “inactive”.
For `O=C1c2ccccc2C(=O)N1SC(Cl)(Cl)Cl`, the compound was called inactive.
The same measure for `Oc1cc(Cl)ccc1Oc1ccc(Cl)cc1Cl`: “inactive”.
Take `CCS(=O)(=O)c1cccnc1S(=O)(=O)NC(=O)Nc1nc(OC)cc(OC)n1`: the compound was classed as inactive.
Take `O=[N+]([O-])c1c(Cl)c(Cl)c(Cl)c(Cl)c1Cl`: the compound was classed as inactive.
To `N#CN` belongs “inactive”.
To `CCN(CC)C(=O)SCc1ccc(Cl)cc1` belongs “inactive”; to `CC(C)(C)C(O)/C(=C\c1ccc(Cl)cc1Cl)n1cncn1` (stereo not drawn), “inactive”; to `CC(C)(C)C(O)C(Oc1ccc(Cl)cc1)n1cncn1` (stereo not drawn), “inactive”.
The same measure for `Cc1cc(C)nc(NC(=O)NS(=O)(=O)c2ccccc2C(=O)OC2COC2)n1`: “inactive”; for `Clc1ccccc1-c1nnc(-c2ccccc2Cl)nn1`: “inactive”.
Regarding `C[C@H]1[C@H](c2ccc(Cl)cc2)SC(=O)N1C(=O)NC1CCCCC1`, the call was inactive.
To `O=S(=O)(O)C(F)(F)C(F)(F)C(F)(F)C(F)(F)C(F)(F)C(F)(F)C(F)(F)C(F)(F)F` belongs “inactive”.
`N#Cc1c(Cl)c(Cl)c(Cl)c(C#N)c1Cl`: the outcome was inactive.
The same measure for `O=S1OCC2C(CO1)C1(Cl)C(Cl)=C(Cl)C2(Cl)C1(Cl)Cl` (stereo not drawn): “inactive”.
To `CC(C)OC(=O)Nc1cccc(Cl)c1` belongs “inactive”; to `CCCN(CCC)c1c([N+](=O)[O-])cc(C(F)(F)F)cc1[N+](=O)[O-]`, “inactive”.
The same measure for `CN1CSC(=S)N(C)C1`: “inactive”; for `O=[N+]([O-])/N=C1\NCCN1Cc1ccc(Cl)nc1`: “inactive”.
Turning to `COC(=O)c1ccccc1S(=O)(=O)NC(=O)Nc1nc(C)nc(OC)n1`, the compound was classed as inactive.
The same measure for `CCC(C)(NC(=O)c1cc(Cl)c(C)c(Cl)c1)C(=O)CCl` (stereo not drawn): “inactive”; for `CCC(C)Nc1c([N+](=O)[O-])cc(C(C)(C)C)cc1[N+](=O)[O-]` (stereo not drawn): “inactive”; for `COc1cc(OC)nc(NC(=O)NS(=O)(=O)c2cc(NC=O)ccc2C(=O)N(C)C)n1`: “inactive”.
To `COP(=O)(OC)OC=C(Cl)Cl` belongs “inactive”.
The same measure for `CC[C@H](C)[C@H]1O[C@]2(C=C[C@@H]1C)C[C@@H]1C[C@@H](C/C=C(\C)[C@@H](O[C@H]3C[C@H](OC)[C@@H](O[C@H]4C[C@H](OC)[C@@H](O)[C@H](C)O4)[C@H](C)O3)[C@@H](C)/C=C/C=C3\CO[C@@H]4[C@H](O)C(C)=C[C@@H](C(=O)O1)[C@]34O)O2` (tested in a mixture with another compound): “inactive”.
Regarding `Oc1ccc(Cl)cc1Cc1ccccc1`, the outcome was inactive.
The same measure for `COC(=O)c1ccccc1S(=O)(=O)NC(=O)N(C)c1nc(C)nc(OC)n1`: “inactive”.
In the case of `CCOCN(C(=O)CCl)c1c(C)cccc1CC`, the compound was called inactive.
To `O=C(O)COc1ccc(Cl)cc1Cl` belongs “inactive”.
The same measure for `CNC(=O)CSP(=S)(OC)OC`: “inactive”.
